Bioassay records from PubChem.
miR-21 act: qHTS Assay for Modulators of miRNAs and/orActivators of miR-21; HeLa miR-21 FLuc reporter, luciferase, 48 h; Potency, µM (titrated, usually from 38.3 µM), for the others: at the top dose activity change, positive = activation, usual class: activators; 340,000 tested, under 10 active; AID 2288, 2010;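 also: % of control where 0% means no effect; miR-21 action dims this reporter so a rising signal means less miR-21 action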
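Luminescence from a firefly luciferase reporter carrying a miR-21 binding site downstream, stably expressed under a CMV promoter in HeLa cells that make miR-21 endogenously, reports miRNA modulation after 48 h compound exposure up to approximately 40uM final.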
BRCA1 expr up: qHTS Assay to Identify Small Molecule Activators of BRCA1 Expression; MCF7-BRCA1-FFLuc reporter, luminescence, 48 h; response scale: scaled: vehicle 0%, 10 µM genistein 100%; 380,000 compounds, 1.1% hits; Potency, µM (highest dose often 46.1 µM), without a hit: at the top dose activation, most hits filed as activators; also: potency is read from the fitted curve at half-maximal effect; nearly all actives have a fitted effect of over 80% in size
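Compounds are tested at multiple concentrations on MCF7 BRCA1-luciferase reporter cells seeded at 2000 per well; after 48 h, a single luminescence end-point is taken and curves fitted to the normalized data.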
Anesthetic bind: qHTS Assay for Identification of Novel General Anesthetics. AID 485281, 2010. Ferritin light chain (Equus caballus), P02791. apoferritin/1-aminoanthracene competitive binding, fluorescence. 350,000 compounds, 0.074% hits. Potency, µM (doses to about 77.5 µM), inactives show top-dose activity change, negative = displacement, hits mostly inhibitors; also: potency is read from the fitted curve at half-maximal effect; % is scaled to controls: 0 for no effect and ±100 for the full control effect; nearly all actives have a fitted effect of over 20% in size
Target sequence (P02791 2-175 limits assumed): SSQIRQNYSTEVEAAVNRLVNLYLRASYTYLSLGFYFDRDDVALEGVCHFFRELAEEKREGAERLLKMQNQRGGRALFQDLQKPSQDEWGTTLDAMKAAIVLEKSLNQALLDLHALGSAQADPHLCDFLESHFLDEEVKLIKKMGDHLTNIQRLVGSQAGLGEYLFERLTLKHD
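Apoferritin-based anesthetic binding model; compound displacement of fluorescent 1-AMA measured as endpoint fluorescence after 10 minutes at room temperature, scaled to free-ligand and complex controls.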
p53 reactivator: qHTS assay for re-activators of p53 using a Luc reporter; Potency, µM (titrated, usually from 92.2 µM), for the others: top-dose activity change, positive = activation, hits mostly activators; H1299 p53-A138V BP100-luciferase reporter, luminescence, 24 h; AID 504706, 2011; 320,000 compounds, 0.063% hits; also: potency is read from the fitted curve at half-maximal effect; % of control where 0% means no effect; nearly all actives have a fitted effect of over 45% in size
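H1299 (p53-null), stable ts p53-A138V + BP100-Luc; 1000 cells/well, Opti-MEM/10% FBS; cpd 4 pt, 1:5; 24 h, 37 deg C, 5% CO2; detection reagent 10 min RT; luminescence.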
An asterisk follows results filed as active; u = inconclusive; x = no result given. Hits are enriched below; roughly 1.1% of the tested compounds scored in any of these assays. Calls follow the shape of the dose curve; as a rule, active = well fitted curve in the direction sought with a large enough effect; inconclusive = small, poorly fitted or top-dose-only effect, or another doubt; inactive = no such curve, though single readings can be large; an effect the other way counts as inactive or inconclusive.

SMILES	miR-21 act	BRCA1 expr up	Anesthetic bind	p53 reactivator
COC(=O)C1=C(C)N(Cc2ccccc2)C(=NCc2ccc(OC)cc2)N[C@H]1c1ccc(Br)cc1	1%	x	-4%	x
O=C(CCc1ccccc1)NCCC1=CCCCC1	-34%	11µM*	-13%	u
Fc1ccc(Cc2cn3cc(-c4ccccc4)nc3s2)cc1	25%	14%	-2%	x
Cc1cc(C(=O)NCCC2=CCCCC2)ccc1[N+](=O)[O-]	-43%	5µM*	u	7%
Cc1ccc2oc3nc(C)c(C(=O)O)cc3c(=O)c2c1	-37%	2.8µM*	-7%	4%
O=C(CCCn1c(=O)c2cccn2c2ccccc21)NCCc1ccc(Cl)cc1	-86%	x	-19%	x
O=C1/C(=C/c2cccs2)Cc2ccccc21	-59%	u	-1%	40µM*
S=c1[nH]cnc2sc(-c3ccccc3)cc12	-36%	11µM*	-11%	10%
Cc1cc(NC(=O)Nc2ccc3c(ccn3C)c2)sn1	x	10µM*	x	x
CC(C)(C)c1ccc(OCCC(=O)NC2=NCCS2)cc1	0%	-25%	13µM*	0%
CC(Cc1cccs1)NC(=O)Nc1ccc([N+](=O)[O-])cc1 (stereo unspecified)	-4%	5.6µM*	u	-1%
CCC(Oc1ccccc1)C(=O)Nc1ccc2oc(-c3ccc(OC)cc3)nc2c1 (stereo unspecified)	-50%	x	13%	x
CCOc1ccc(Nc2nc3ccccc3n2C)cc1	x	2.5µM*	x	x
COc1ccc(CNC(=O)Cn2cccc2C(=O)c2ccccc2C)cc1	-52%	9%	-22%	u
CCc1ccc(NC(=O)CN(c2ccc(Cl)cc2)S(=O)(=O)c2ccsc2C(=O)OC)cc1	u	x	-7%	x
CCOC(=O)c1ccc(NC(=O)CSc2cn(CC(=O)N3CCCC3)c3ccccc23)cc1	7%	x	-11%	x
O=C(Cn1nnc(-c2ccccc2F)n1)N1CCCCC1	-52%	8.9µM*	-11%	15%
Cc1ccccc1Nc1nc(N)nc(CSCc2c(C)noc2C)n1	-1%	-23%	-11%	-2%
O=C(Cn1nnc(-c2ccc(F)cc2)n1)N1CCCCC1	-16%	26%	-6%	-3%
Cc1ccccc1CSCc1nc(N)nc(Nc2ccccc2C)n1	-45%	11µM*	0%	0%
COc1ccc(-c2csc(NCc3ccco3)n2)cc1C	-64%	6.3µM*	-18%	u
O=C(NC1CC1)c1ccc2sc([C@H]3C[C@H](O)[C@@H](CO)O3)nc2c1	x	2%	x	x
CC(=O)N1N=C(c2ccc(C)o2)CC1c1ccc(Br)cc1 (stereo unspecified)	-47%	10µM*	-12%	13%
COc1ccc(-c2csc(NC(=O)c3c(OC)cccc3OC)n2)cc1	-18%	-6%	36%	-3%
Cc1nn(-c2ccccc2)cc1/C=N/NC(=O)c1cccs1	-44%	49%	2%	3%
SMILES	miR-21 act	BRCA1 expr up	Anesthetic bind	p53 reactivator
Cc1cc2cc(CNC(=O)Nc3ccccc3)ccc2[nH]1	-40%	11µM*	-5%	15%
CCC(=O)c1ccc(OCC(=O)NC2CCCC2)cc1	x	22%	x	0%
COc1cccc2ccc(/C=C/c3ccc4c(c3)OCO4)nc12	x	3.5µM*	x	x
Cc1ccccc1Nc1nc(N)nc(COC(=O)c2ccccc2)n1	-78%	14µM*	0%	u
COc1ccccc1OCCNC(=O)c1ccc2c(c1)CCC2	-74%	11µM*	-13%	u
CCOC(=O)c1ccc(NCCOC)c([N+](=O)[O-])c1	-50%	13µM*	-12%	5%
Cc1cc(C(C)(C)CC(C)(C)C)ccc1OCCOCC[N+](C)(C)Cc1ccccc1	x	-39%	32µM*	-6%
CC(C)c1cc(C(=O)NC2CCCCC2)no1	-55%	8.9µM*	-12%	u
C=CCN1CCN(C(=O)c2ccc(-c3ccccc3)cc2)CC1	-11%	0%	-6%	x
Cc1cc(SCC(=O)N/N=C/c2ccc(O)c(O)c2O)c(C)cc1Br	25%	-84%	32µM*	16%
Nn1c(CSc2ccccn2)nc2ccccc2c1=O	-47%	10µM*	-22%	u
CCC(=O)c1ccc(OCC(=O)OCC(=O)NC2CCCCCCC2)cc1	-2%	24%	5.6µM*	-10%
CC1(C(=O)NS(=O)(=O)c2cccs2)CCN1C(=O)c1cccc(F)c1 (stereo unspecified)	x	5%	x	x
Cc1nc2oc3ccc(F)cc3c(=O)c2cc1C(=O)O	-36%	29%	2%	18%
CC1CCC(NC(=O)N(CCCl)N=O)CC1 (stereo unspecified)	x	5µM*	2%	x
Cc1ccc(-c2cc(C(=O)NCc3cccs3)no2)cc1	-28%	4.5µM*	5%	u
O=C(N/N=C/C=C\c1ccco1)c1cccs1	-6%	7.1µM*	-14%	13%
Cc1noc(C)c1CCC(=O)Nc1cc(Cl)ccc1C(=O)O	x	-3%	x	x
COc1cc2cccc(OC)c(=O)c2c(O)c1OC	-58%	10µM*	-2%	u
CC(=O)Nc1ccc(NC(=O)C2CCCN2S(=O)(=O)c2ccc3c(c2)CCCC(=O)N3)cc1 (stereo unspecified)	-1%	20%	-12%	x
S=C(NCc1ccco1)Nc1ccc(Cl)cc1Cl	-29%	7.9µM*	4%	u
CCOC(=O)Cc1csc(NC(=O)c2cccs2)n1	-31%	34%	-17%	u
COc1ccc(-c2cn3nc(N4CCCC(C(=O)Nc5cccc(OC)c5)C4)sc3n2)cc1 (stereo unspecified)	12%	x	9%	x
CN1CCN2c3ccccc3CC3(C(=O)OC(C)(C)OC3=O)C2C1 (stereo unspecified)	x	6%	x	x
CCN(C(=O)c1cc2c(=O)n(CC)c3ccccc3c2s1)c1cccc(C(F)(F)F)c1	-3%	4%	u	x
SMILES	miR-21 act	BRCA1 expr up	Anesthetic bind	p53 reactivator
Cc1cc(S(=O)(=O)NCCc2ccccc2)c(C)s1	-11%	1%	8.9µM*	0%
C=CCN=Cc1c(C)[nH]n(-c2ccccc2)c1=O	-40%	13µM*	-2%	u
O=C(Cc1cccs1)Nc1ccc(N2CCOCC2)cc1	-41%	7.9µM*	-15%	u
CCOc1ccc2cc(C(=O)c3ccccc3)c(=O)oc2c1	-48%	10µM*	1%	u
O=C(NCCc1cccs1)c1cccs1	-54%	6.3µM*	-19%	u
O=C(CCc1ccccc1)NCc1ccc2c(c1)CCN2C(=O)c1ccc(Cl)cc1	7%	x	-12%	x
Nc1ccc2nc(-c3ccc(N)c(Cl)c3)[nH]c2c1	-17%	4.5µM*	50%	u
Cc1cc(NC(=O)c2cc(-c3cccs3)on2)no1	-5%	12%	-10%	21%
CCOc1ccc(N/C=C\C(=O)c2ccc3c(c2)OCO3)cc1	x	4.5µM*	x	x
